Experiments:
Assay in all cases: PBM binding z-score (relative to random genomic background probes); higher = stronger binding; sequences stand for … in GC…GCGATTGACAGCGTAGAATGAAGG
[1] = tested on: FXR:RXRa (NR concentration 270 nM, RXRa partner concentration 90 nM)
How it was run: (§1)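 Scanned fluorescence from custom Agilent 4×180K protein-binding microarrays was regression-normalized. Binding z-scores use random background probes as reference. Ligand-free nuclear receptor dimers were incubated on the arrays for 1 h and detected with antibodies against each partner (one per run).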

[2] = tested on: LXRa:RXRa (NR concentration 270 nM, RXRa partner concentration 90 nM)
How it was run: as §1

[3] = tested on: LXRa homodimer (NR concentration 270 nM)
How it was run: as §1

[4] = tested on: LXRb:RXRa (NR concentration 270 nM, RXRa partner concentration 90 nM)
How it was run: as §1

[5] = tested on: LXRb homodimer (NR concentration 270 nM)
How it was run: as §1

[6] = tested on: PPARa:RXRa (NR concentration 270 nM, RXRa partner concentration 90 nM)
How it was run: as §1

[7] = tested on: PPARg:RXRa (NR concentration 180 nM, RXRa partner concentration 90 nM)
How it was run: as §1

[8] = tested on: PPARg:RXRa 270nM:90nM, anti-RXR (NR concentration 270 nM, RXRa partner concentration 90 nM)
How it was run: as §1

[9] = tested on: PPARg:RXRa 30nM:10nM, anti-RXR (NR concentration 30 nM, RXRa partner concentration 10 nM)
How it was run: as §1

[10] = tested on: PPARg:RXRa 90nM:30nM, anti-RXR (NR concentration 90 nM, RXRa partner concentration 30 nM)
How it was run: as §1

Sequence | PBM binding z-score [1] | PBM binding z-score [2] | PBM binding z-score [3] | PBM binding z-score [4] | PBM binding z-score [5] | PBM binding z-score [6] | PBM binding z-score [7] | PBM binding z-score [8] | PBM binding z-score [9] | PBM binding z-score [10]
GCTGCTAGGTGAGGTTGGTCAGCTAACGGGTACG | -0.483 | -0.442 | -0.661 | -0.672 | -0.761 | -0.326 | -0.331 | -0.69 | -1.04 | -0.961
GTACCAAGGTGGATAGGTCGTTGATGAGTAGGCG | -0.366 | -0.16 | -0.154 | -0.255 | -0.708 | 0.372 | 0.422 | 0.293 | -0.451 | 0.026
GATACAGGGTCAAGGACAGAGTACGCGTATTGAT | 6.59 | 4.45 | 0.185 | 4 | 0.413 | 5.54 | 5.7 | 5.61 | 2.93 | 4.51
CTACCAAGATGAACAAGGTCGTTGATTACTATTC | 0.828 | 0.783 | 0.9 | 1.49 | 0.267 | 1.09 | 0.228 | 0.135 | -0.0206 | 0.314
CATACTGGGTCAGCTAGGCCAGAGTAGGGACGGC | 0.696 | 0.526 | -0.513 | 0.249 | -0.198 | 2.16 | 3.45 | 2.95 | 0.499 | 2.06
TGAATGAGGTTATAAGATTAGGGAACGTTGCAAA | 1.34 | 1.39 | 0.076 | 1.21 | -0.0904 | 2.29 | 1.15 | 1.55 | 1.09 | 1.51
GCGACTGGGGCATCCGCAGGTTACCATAACTTAA | -0.134 | -0.356 | -0.324 | 0.722 | -0.515 | 1.06 | 0.756 | 0.848 | -0.543 | 0.0228
GCTTGTAGATCAAGTTTAAGAAAGACTAAGCTAA | -0.477 | -0.231 | -0.318 | -0.15 | -0.39 | 0.142 | -0.204 | -0.0876 | -0.116 | -0.107
CGTCAAAGTTCAACTCAGGTAACGTAAAGCACGC | 7.13 | 6.43 | 4.59 | 4.35 | 1.99 | 5.08 | 4.66 | 5.43 | 2.08 | 4.01
CGAACGAGGGCATGAGTCGATAGCAAATGCCGAT | 0.37 | 0.268 | -0.569 | -0.0412 | -0.951 | 1.48 | 1.74 | 2.28 | 0.37 | 1.93
CCTTACGGGTCAAGGTTCTAGCACGGGTGGTACG | 5.14 | 3.35 | -0.039 | 2.64 | -0.204 | 4.86 | 4.7 | 5.18 | 2.28 | 4.24
CTCGAAAGGACGGTTGAGGTGAGTATACGGATAA | 0.507 | -0.351 | -0.439 | -0.303 | -0.832 | 0.0414 | 0.232 | -0.0748 | 0.0534 | -0.244
ATCTCTAGGTAAAGTTCAGTCAAAGATCGATAGA | 1.73 | 3.21 | 2.37 | 1.64 | 0.899 | 2.44 | 3.53 | 4.45 | 2.64 | 4.1
ACTATTAGTTGACTTAGGGCAACTGATACGACGC | 0.17 | 0.0575 | 0.162 | 0.0522 | 0.38 | 0.0544 | 0.858 | 0.0451 | 0.501 | 0.431
CTCGAAAGGTCCGTTGAGGTGAGTATACGGATAA | 0.973 | -0.377 | -0.421 | -0.34 | -0.666 | 0.249 | -0.102 | 0.101 | -0.184 | -0.198
CGAACGAGAGCATGAGTTGATAGCAAATGCCGAT | -0.453 | -0.53 | -0.103 | -0.828 | -0.953 | -0.357 | 0.777 | 0.133 | -0.214 | -0.282
ATAATGAGGTTAAGATCAGGGAAACAGAATACAT | 2.39 | 2.59 | 0.379 | 2.15 | 0.727 | 3.79 | 3.01 | 2.48 | 1.48 | 2.19
CCGGCTAGGTCAATGGTCAGCTAAAGCAGCTCGC | 3.18 | 1.98 | -0.137 | 1.48 | -0.304 | 2.91 | 3.63 | 4.32 | 1.63 | 4.03
GCTGCTAGGTCAGGTTGGTCAGCTCACGGGTACG | 1.27 | 0.883 | -0.243 | 0.696 | -0.186 | 1.57 | 0.553 | 0.724 | -0.171 | 0.333
CCTCGGAGGACAGAAAGTCAGAGCTGTCCGCTTT | -0.421 | -0.464 | -0.45 | -1.05 | -0.903 | -0.745 | -0.796 | -0.982 | -1.28 | -1.14
CAAACTAGGTCACCGGAAGGTCAAAGACCGCATG | 5.97 | 5.91 | 4.14 | 4.91 | 1.03 | 6.19 | 9.78 | 7.64 | 5.86 | 7.65
GCTAGTTGGTCAGAAAAAGGTCACACACCGGTCG | 2.95 | 3.7 | 3.13 | 3.75 | 0.434 | 4.21 | 1.74 | 3.02 | 0.669 | 2.14
AGTTAAAGTTCACTAGGTAACGTAAGATTCAGCT | 4.84 | 4.91 | 3.45 | 2.98 | 1.1 | 4.57 | 6.24 | 5.79 | 2.62 | 4.52
TGAATGAGGTTATAAGATCTGGGAACGTTGCAAA | 1.32 | 1.03 | -0.215 | 1.06 | -0.0795 | 2.54 | 1.01 | 1.83 | 0.892 | 1.58

— the supplement of paper PMC6555819
